Experimental data: publication PMC5540273 (PLoS ONE, 2017)

Test system: TAOK3
Conditions: concentration: 1 μM, replicates: in singlicate; n = 1
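Further: KINOMEscan kinase panel screen.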

Compound	%Inh [%]
CC(C)c1ccc(O)cc1Nc1ccnc2ccc(C(F)(F)F)cc12 [GW482059]	4
O=C(Nc1n[nH]c2nc(-c3cccs3)c(Br)cc12)C1CC1 [SB-735297]	0
Cc1cnc(N)c(/C=C/c2cncc(C(=O)NCCc3ccc(Cl)cc3Cl)c2)c1.Cl [GSK190937]	25
c1ccc(-c2ccnc3[nH]ccc23)cc1 [SB-693578]	0
O=C(Nc1n[nH]c2nc(-c3ccco3)c(Br)cc12)C1CCN(Cc2ccccc2)C1.O=C(O)[C@H](O)[C@@H](O)C(=O)O (stereo not shown) [SB-742034]	10
CCCCc1nn2ncccc2c1-c1ccnc(NC2CC2)n1 [GW684374]	0
CC(=O)c1cccc(NC(=O)NC2CCN(c3ccnc(Nc4ccc(F)cc4)n3)C2)c1 (stereo not shown) [GSK1379710]	11
COc1ccc(Nc2nccc(N3CCC(NC(=O)C(C)c4ccc(Cl)cc4)C3)n2)cc1 (stereo not shown) [GSK1379735]	0
CS(=O)(=O)CCNCc1nc(-c2ccc3ncnc(Nc4ccc5c(cnn5Cc5ccccc5)c4)c3c2)cs1.Cl.Cl [GW569716]	0
Cc1ccc(-c2nc(Nc3ccncc3)c3ccccc3n2)s1 [GSK189015]	5
Cc1cccc2c(-c3ccncn3)c(-c3ccc(F)cc3)nn12 [GW515532]	0
Cc1ccc(NC(=O)Nc2ccc(Cl)c(C(F)(F)F)c2)cc1-c1ccc(C(=O)Nc2ccncc2)cc1 [GSK1398470]	0
COc1ccc(Nc2nccc(NCCNC(=O)Nc3cc(C)ccc3C)n2)cc1 [GSK1379899]	1
